# Tau fibril ThT: inhibitors of human tau fibril formation, thioflavin T binding; P10636; recombinant tau K18 P301L, heparin-induced fibrillization, ThT fluorescence; Potency, µM (doses to about 57.4 µM), without a hit: at the top dose activity, negative = inhibition, actives largely listed as inhibitors; hit rate 2.1% among 270,000; AID 1460; also: nearly all actives have a fitted effect of over 55% in size
# Target sequence (P10636 561-689 P618L limits assumed): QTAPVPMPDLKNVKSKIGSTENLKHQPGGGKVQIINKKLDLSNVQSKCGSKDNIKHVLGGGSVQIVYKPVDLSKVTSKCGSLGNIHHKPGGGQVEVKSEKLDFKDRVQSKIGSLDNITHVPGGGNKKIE
#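 ThT emission at 510 nm, taken 1 hr after adding 30 uM dye, quantifies aggregates formed when 20 uM heparin acts on human tau K18 P301L for 6 hr at 37 C.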
# Tau fluor counter: counter-screen for tau fibril formation inhibitors. tau K18 P301L Alexa594 fluorescence, heparin fibrillization. Potency, µM (highest dose often 57.7 µM), without a hit: at the top dose activity change, negative = decrease. hit rate 0.93% among 280,000; also: nearly all actives have a fitted effect of over 55% in size
#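 Human tau K18 P301L (15 uM unlabeled, 0.24 uM Alexa 594-labeled) in 100 mM sodium acetate pH 7 with 20 uM heparin, 6 hr at 37 C. ThT 30 uM added, 1 hr ambient; Alexa 594 FP and total fluorescence read at 555/632 nm.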
# HPGD inh: inhibitors of human 15-hydroxyprostaglandin dehydrogenase (HPGD); Potency, µM, for the others: at the top dose activity change, negative = inhibition, actives largely listed as inhibitors; purified HPGD, NADH fluorescence kinetic, PGE2 substrate; P15428; hit rate 4.3% among 150,000; active = well fitted inhibition curve with a large enough effect, not every such curve was filed as active; inconclusive = small, poorly fitted or top-dose-only effect, or another doubt; inactive = no such curve, though single readings can be large or run the other way
# Target sequence (P15428 whole entry, looked up): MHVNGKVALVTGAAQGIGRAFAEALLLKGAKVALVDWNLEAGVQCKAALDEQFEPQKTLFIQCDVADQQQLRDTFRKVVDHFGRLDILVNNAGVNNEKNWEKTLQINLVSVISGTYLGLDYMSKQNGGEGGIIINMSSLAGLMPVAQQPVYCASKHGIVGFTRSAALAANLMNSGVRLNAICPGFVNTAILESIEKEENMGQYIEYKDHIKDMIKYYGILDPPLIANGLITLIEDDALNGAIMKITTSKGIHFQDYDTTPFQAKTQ
#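 20 nM HPGD preincubated 15 min at room temperature with compound in 50 mM Tris-HCl pH 8, 0.01% Tween 20. Started with 1 mM NAD+ and 30 uM prostaglandin E2; NADH fluorescence (360/450 nm) read 5 times over 30-s intervals, last minus first.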
# ALDH1A1 block: blocks purified human ALDH1A1 activity; Potency, µM (highest dose often 75.3 µM), for the others: top-dose activity, negative = inhibition, usual class: inhibitors; Purified ALDH1A1, NADH fluorescence, propionaldehyde substrate; hit rate 7.3% among 220,000; AID 1030; active = well fitted inhibition curve with a large enough effect, not every such curve was filed as active; inconclusive = small, poorly fitted or top-dose-only effect, or another doubt; inactive = no such curve, though single readings can be large or run the other way;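 also: plate controls were no enzyme wells and a reference inhibitor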
# Tau fibril FP: inhibitors of human tau fibril formation | K18 P301L tau heparin fibrillization, Alexa594 FP, 6 h | Potency, µM (titrated, usually from 57.7 µM), for inactives: top-dose activity, negative = inhibition, actives largely listed as inhibitors | hit rate 0.39% among 280,000 | AID 1468; also: nearly all actives have a fitted effect of over 55% in size
#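 K18 P301L tau (15 uM unlabeled/0.24 uM Alexa 594-labeled, final) + compound + heparin 20 uM final; 100 mM NaOAc pH 7; 6 hr 37 C; ThT 30 uM final added, 1 hr RT; FP ex 555/em 632 nm.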
# KDM4E inh: blocks human JMJD2E demethylase activity | B2RXH2 | JMJD2E catalytic domain, FDH-coupled NADH fluorescence (FDH is formaldehyde dehydrogenase) | Potency, µM (doses to about 57.1 µM), without a hit: at the highest dose activity change, negative = inhibition, usual class: inhibitors | hit rate 1.6% among 230,000; active = well fitted inhibition curve with a large enough effect, not every such curve was filed as active; inconclusive = small, poorly fitted or top-dose-only effect, or another doubt; inactive = no such curve, though single readings can be large or run the other way;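 also: 0% = wells with enzyme and -100% = buffer wells without enzyme; nearly all actives have a fitted effect of over 50% in size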
# An asterisk follows results filed as active; ? = inconclusive; nt = not tested or not shown; [ ] = remark or other dose. Only some compounds are listed: those with a hit (about 9.9% of all), similar ones and a draw of the others. Unless noted, calls follow the shape of the dose curve; as a rule, active = well fitted curve in the direction sought with a large enough effect; inconclusive = small, poorly fitted or top-dose-only effect, or another doubt; inactive = no such curve, though single readings can be large; an effect the other way counts as inactive or inconclusive. Unless noted, % is scaled to controls: 0 for no effect and ±100 for the full control effect; potency is read from the fitted curve at half-maximal effect.
SMILES,Tau fibril ThT,Tau fluor counter,HPGD inh,ALDH1A1 block,Tau fibril FP,KDM4E inh
Cc1ccc(CNC(=O)COC(=O)CCCOc2ccc(Cl)cc2Cl)cc1,-9%,-8%,16µM*,11%,-1%,2%
O=C(CSc1nc2c(c(=O)n1-c1ccc(Br)cc1)SCC2)NCc1ccco1,-10%,-12%,-13%,3%,4%,-6%
CC(=O)OCOC(c1ccc2ccccc2c1)P(=O)(OCOC(C)=O)OCOC(C)=O (centres undefined),-2%,-4%,nt,2%,-4%,nt
CN(C)S(=O)(=O)Nc1ccc2c(c1)OCO2,3%,6%,?,1%,1%,4%
NC(Cc1ccc(O)c([N+](=O)[O-])c1)C(=O)O (centres undefined),3%,3%,-25%,-9%,8%,9%
C[C@]12C[C@H](O)C3[C@@H](CCC4=CC(=O)CC[C@@]43C)[C@@H]1CC[C@@H]2C(=O)CO (some centres undefined),-8%,?,-1%,-9%,5%,0%
CCCCN1C(=O)/C(=C/C=C2/CC(C)(C)CN2C)SC1=S,?,-29%,-4%,6.3µM*,12%,-4%
COc1ccc(-c2nc(-c3cccs3)c(-c3cccs3)[nH]2)cc1OC,?,10µM*[quencher],?,?,10%,?
CCc1ccc(N(C)S(=O)(=O)c2ccc3[nH]cc(C(=O)NCCN4CCOCC4)c(=O)c3c2)cc1,3%,?,?,22µM*,?,-20%
NNc1nc(-c2ccccc2Cl)nc2sc3c(c12)CCCC3,?,-23%,13µM*,?,5%,?
COc1ccc(N2CCN(CC(O)COc3ccc(C(C)C)c(C)c3)CC2)cc1 (centres undefined),?,-27%,nt,nt,6%,nt
Cc1cc(C)nc(Sc2nc(C)nc3c2oc2ccccc23)n1,-10%,-8%,32µM*,?,-3%,-8%
CCOC(=O)c1c(NC(=O)CSc2nnc(Cc3ccccc3)o2)sc(C(C)=O)c1C,-23%,-22%,-18%,-5%,-1%,2%
O=C(c1cc2cc(Br)ccc2o1)N1CCCCC1,?,-10%,nt,22µM*,2%,-12%
NC(=O)C1CCN(C(=O)CCSc2ccc(Cl)cc2)CC1,0%,-3%,nt,2%,-14%,4%
CCN(CC)CCNC(=O)c1ccc(Cn2c(SCc3ccccc3)nc3cccnc32)cc1,1%,-5%,nt,nt,5%,nt
COc1ccc(NC(=O)c2cc(S(=O)(=O)NCCC3=CCCCC3)ccc2F)cc1,6%,-28%,nt,nt,-6%,nt
O=c1[nH][nH]c2c(N=Cc3ccccc3O)ccc(F)c12,3.5µM*,3.5µM*[quencher],nt,8.9µM*,7.9µM*,-11%
Cc1cc(=O)[nH]c(SCC(=O)C23CC4CC(CC(C4)C2)C3)c1C#N,-13%,-2%,-18%,3.2µM*,-3%,-1%
O=C(Cc1cccs1)NNC(=S)NC(=O)c1ccccc1,-10%,-2%,-17%,?,0%,?
CCOC(=O)C1=C(c2cccc(F)c2)NC(=S)NC1C (centres undefined),-3%,-4%,-3%,1.6µM*,-5%,1%
Cc1ccc(C)c(NC(=O)c2cc(S(=O)(=O)N3CCCCCC3)ccc2F)c1,5%,3%,nt,nt,?,nt
O=C1NC(c2cccs2)Nc2sc3c(c21)CCCC3 (centres undefined),2.5µM*,?,?,?,?,?
Cc1sc(-n2c(C)cc(/C=C3\SC(=S)NC3=O)c2C)c(C#N)c1C,?,?,?,12%,-4%,3%
CCOc1ccc(NC(=S)NC(=O)/C=C/c2ccc(OC)c(OC)c2)c([N+](=O)[O-])c1,-9%,-8%,22µM*,-3%,4%,3%
Cc1c(C(=O)N2CCCCC2)sc(NC(=O)c2ccco2)c1C#N,-7%,-2%,16µM*,-10%,7%,-7%
COc1ccc(C2N(c3ccccc3)CCN2c2ccccc2)cc1O,?,14µM*[quencher],nt,-5%,10%,-30%
Cc1cc(C)cc(NC(=O)Cn2c(=O)n(Cc3ccc4c(c3)OCO4)c(=O)c3oc4ccccc4c32)c1,17%,-19%,nt,nt,?,nt

# Screening results from PubChem.
